Here are results for 14 compounds from PubChem BioAssay (NCI).

Among the test systems are NCI-H23 lung; NCI-H226 lung; NCI-H322M lung; HOP-62 NSCLC; NCI-H460 lung; HOP-92 NSCLC; NCI-H522 lung; A549/ATCC NSCLC; 786-0 renal; COLO 205 colon.
Holding throughout (assay): NCI-60 one-dose screen, 48 h (100 = growth as untreated, 0 = no growth, -100 = all killed)
What all share (details): 10 µM unless noted

About 83,000 compounds went through this panel and 20% of them were active in at least one assay; those are over-represented in the sample as a whole.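 Single-concentration screen, 48 h exposure, 96-well plates. Endpoint: percent growth. Below 10 = active.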 Unmarked numbers belong to inactive results. Calls of active or inactive are those of the source.

For the compound `O=C(c1ccc(-c2nc(CSc3nc4ccccc4s3)no2)cc1)N1CCSCC1`, the growth was 52.9% in the experiment with NCI-H23 lung; 68.4% in the experiment with NCI-H226 lung; 100% in the experiment on NCI-H322M lung; 75.9% in the experiment on HOP-62 NSCLC; 69.6% in the experiment with NCI-H460 lung; 66.4% in the experiment on HOP-92 NSCLC. Moreover, the growth in the experiment on NCI-H522 lung is 19.7%; in the experiment with A549/ATCC NSCLC, 52.1%; with 786-0 renal, 90.6%; in the experiment on COLO 205 colon, 87.8%.
As to `Fc1cccc(CNc2c3ccccc3nc3ccccc23)c1F`, the growth in the experiment with NCI-H23 lung was 60.6%; with NCI-H226 lung, 72.9%; in the experiment on NCI-H322M lung, 63.4%; in the experiment with HOP-62 NSCLC, 72.7%; with NCI-H460 lung, 48%; with HOP-92 NSCLC it was 2.67% (active). Also, the growth with NCI-H522 lung was 53.8%; in the experiment with A549/ATCC NSCLC, 56.7%; in the experiment on 786-0 renal, 65.4%; with COLO 205 colon, 40.9%.
As to `Brc1ccc(-n2cc(-c3nn[nH]n3)c(-c3cccs3)n2)cc1`, the growth is 92.9% in the experiment on NCI-H23 lung; 80.2% in the experiment on NCI-H226 lung; 91.9% in the experiment on NCI-H322M lung; 91.3% in the experiment on HOP-62 NSCLC; 105% in the experiment on NCI-H460 lung; 88.2% with HOP-92 NSCLC. The growth in the experiment with NCI-H522 lung is 88%; in the experiment on A549/ATCC NSCLC it was 89.1%; in the experiment on 786-0 renal, 96.6%; in the experiment on COLO 205 colon, 117%.
With `CO/N=C(/C)c1ccc(NC(=O)CSc2nnc(-c3ccncc3)n2-c2ccccc2)cc1`, the growth in the experiment on NCI-H23 lung was 46.9%; with NCI-H226 lung, 24.2%; with NCI-H322M lung, 84.9%; with HOP-62 NSCLC, 39.2%; in the experiment on NCI-H460 lung, 15.9%; with HOP-92 NSCLC it was 3.16% (active). Further, the growth was -8.08% (active) with NCI-H522 lung, 68.4% with A549/ATCC NSCLC, -43.1% (active) in the experiment on 786-0 renal and 104% in the experiment on COLO 205 colon.
Take `CCc1ccc(Oc2cn[nH]c2-c2ccc(OCCc3ccc(F)cc3)cc2O)cc1`: the growth with NCI-H23 lung is 92.8%; with NCI-H226 lung, 96.7%; in the experiment on NCI-H322M lung it was 98.6%; with HOP-62 NSCLC, 114%; in the experiment with NCI-H460 lung, 94.8%; with HOP-92 NSCLC it was 83.2%. In addition, the growth in the experiment on NCI-H522 lung was -36.5% (active); in the experiment with A549/ATCC NSCLC, 66.9%; in the experiment on 786-0 renal, 99.7%; in the experiment on COLO 205 colon it was 108%.
For `Cn1c(-c2ccc(Br)cc2)c(O)c(=O)c2c(F)cccc21`, the growth in the experiment on NCI-H23 lung is 48.4%; in the experiment on NCI-H226 lung, 62.9%; with NCI-H322M lung, 53.5%; in the experiment with HOP-62 NSCLC, 34%; in the experiment on NCI-H460 lung, 20.5%; in the experiment on HOP-92 NSCLC it was 137%. Further, the growth with NCI-H522 lung is 54%; with A549/ATCC NSCLC, 45.9%; with 786-0 renal, 42.7%; in the experiment with COLO 205 colon it was 7.68% (active).
For `CCN1C(=O)N(CC)C2C1NN=c1s/c(=C\c3ccc(Cl)cc3Cl)c(=O)n12` (stereo not given), the growth in the experiment with NCI-H23 lung was 28.4%; with NCI-H226 lung, 48.8%; in the experiment on NCI-H322M lung it was 42.4%; in the experiment with HOP-62 NSCLC, 33.5%; in the experiment with NCI-H460 lung it was 5.72% (active); with HOP-92 NSCLC, 50.8%. In addition, the growth was -8.78% (active) in the experiment on NCI-H522 lung, 14.6% in the experiment on A549/ATCC NSCLC, 20.6% in the experiment with 786-0 renal and -7.91% (active) in the experiment on COLO 205 colon.
For `CN(C)C1CCN(Cc2ccc(NC(=O)c3cncc(C#Cc4cnc(N)c5ncccc45)c3)cc2C(F)(F)F)CC1`, the growth with NCI-H23 lung was 84.7%; in the experiment with NCI-H226 lung it was 90%; in the experiment on NCI-H322M lung it was 112%; in the experiment with HOP-62 NSCLC it was 75.5%; in the experiment on NCI-H460 lung, 0.477% (active); with HOP-92 NSCLC it was 66.4%. In addition, the growth in the experiment on NCI-H522 lung is 84.9%; in the experiment on A549/ATCC NSCLC it was 72.2%; in the experiment on 786-0 renal, -78.9% (active); in the experiment on COLO 205 colon, 69.6%.
For `CN1CCN(c2ccc(NC(=O)c3cncnc3Nc3ccc(OCc4ccccn4)c(Cl)c3)cc2)CC1`, the growth in the experiment on NCI-H23 lung is 70.1%; in the experiment on NCI-H226 lung, 70.2%; in the experiment on NCI-H322M lung, 62.2%; with HOP-62 NSCLC it was 3.8% (active); in the experiment with NCI-H460 lung, 27.8%; with HOP-92 NSCLC it was 45.7%. Besides, the growth was 55.4% in the experiment on NCI-H522 lung, 25.9% in the experiment on A549/ATCC NSCLC, -82.4% (active) in the experiment on 786-0 renal and -3.55% (active) in the experiment with COLO 205 colon.
Consider `O=C1/C(=C/c2ccc(Cl)cc2)COc2ccc(O)cc21`, for which the growth was 90.9% with NCI-H23 lung; 98.8% in the experiment with NCI-H226 lung; 94.8% in the experiment with NCI-H322M lung; 102% with HOP-62 NSCLC; 102% in the experiment with NCI-H460 lung; 95.9% with HOP-92 NSCLC. In addition, the growth in the experiment on NCI-H522 lung was 13.9%; in the experiment on A549/ATCC NSCLC, 89%; with 786-0 renal, 64.2%; in the experiment with COLO 205 colon, 78.2%.
On to `CN1CCN(Cc2ccc3c(NNC(=O)c4ccccc4)nc4cc(F)ccc4n23)CC1`, for which the growth with NCI-H23 lung is 29.9%; with NCI-H226 lung, 12.6%; in the experiment with NCI-H322M lung, 28.2%; in the experiment on HOP-62 NSCLC, 24.1%; with NCI-H460 lung, 3.88% (active); in the experiment on HOP-92 NSCLC it was 50.7%. Also, the growth with NCI-H522 lung was 28%; with A549/ATCC NSCLC, 14.8%; in the experiment on 786-0 renal, 26.4%; with COLO 205 colon, 19.5%.
As to `O=S(=O)(Nc1ccc(Cl)cc1)c1ccc(-c2cnc(C3CC3)o2)cc1`, the growth was 34.5% with NCI-H23 lung; 61.4% in the experiment on NCI-H226 lung; 44% in the experiment on NCI-H322M lung; 28.8% with HOP-62 NSCLC; 9.01% (active) in the experiment with NCI-H460 lung; 41% with HOP-92 NSCLC. Further, the growth in the experiment with NCI-H522 lung is 11.4%; in the experiment on A549/ATCC NSCLC it was 40.4%; with 786-0 renal, 41.1%; in the experiment with COLO 205 colon, 9.01% (active).
Regarding `CN(C)c1ccc(/C=C/C(=O)c2ccc(-n3cc(CN4CCN(c5cc6c(cc5F)c(=O)c(C(=O)O)cn6C5CC5)CC4)nn3)cc2)cc1`, the growth in the experiment with NCI-H23 lung is 80.3%; with NCI-H226 lung, 81.7%; with NCI-H322M lung it was 77.5%; with HOP-62 NSCLC, 67.3%; with NCI-H460 lung it was 32.5%; in the experiment with HOP-92 NSCLC, 50.3%. Moreover, the growth in the experiment on NCI-H522 lung was 48.5%; with A549/ATCC NSCLC, 82.2%; with 786-0 renal it was 33.2%; in the experiment on COLO 205 colon it was 105%.
Regarding `O=S(=O)(Nc1cc(Br)c(O)c2ccccc12)c1ccc(F)cc1`, the growth is 53.1% in the experiment with NCI-H23 lung; 97.5% in the experiment with NCI-H226 lung; 94.9% in the experiment with NCI-H322M lung; 103% with HOP-62 NSCLC; 103% with NCI-H460 lung; 47.1% in the experiment with HOP-92 NSCLC. Besides, the growth in the experiment on NCI-H522 lung was 77.3%; with A549/ATCC NSCLC it was 102%; in the experiment on 786-0 renal it was 111%; in the experiment on COLO 205 colon, 93.2%.
